High-throughput results (PubChem)
Compounds with a hit are over-represented: about 3.9% of the library has one in this group of screens.
CASP6 VEID inh: human caspase-6 inhibitors, primary screen, biochemical, VEID-R110 fluorescence, single point, set 2. P55212. purified caspase-6, Z-VEID-R110 cleavage fluorescence. inhibition, % at 12.5 µM. 350,000 tested, 0.53% active. AID 686996, 2013;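 active = mean inhibition across replicates at least about 35%, with every replicate also reaching that limit, limit read from the data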;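 note: 0% = median of neutral control wells and 100% = no fluorescence left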
Target sequence (P55212 24-179 limits assumed): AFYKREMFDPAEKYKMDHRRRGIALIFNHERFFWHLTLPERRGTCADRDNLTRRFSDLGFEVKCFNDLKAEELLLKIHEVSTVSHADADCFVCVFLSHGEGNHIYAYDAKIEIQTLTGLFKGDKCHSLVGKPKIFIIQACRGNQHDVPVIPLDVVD
Target sequence (P55212 194-293 limits assumed): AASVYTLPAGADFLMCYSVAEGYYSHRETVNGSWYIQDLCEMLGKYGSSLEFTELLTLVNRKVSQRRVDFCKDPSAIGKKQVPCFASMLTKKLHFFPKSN
CDK5 p35 inh: inhibitors of human CDK5/p35 kinase, primary screen, biochemical, single concentration; inhibition, % at 10 µM; 330,000 tested, 0.01% active; Recombinant CDK5/p35, ADP-Glo luminescence, 60 min; AID 488839, 2010;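 active = highest replicate inhibition of at least 50% and at least 75% of replicates reaching 50%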;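 note: plate controls were DMSO neutral control for no effect and GW8510 at 10 µM for full effect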
NSD2 HMT inh: NSD2 histone methyltransferase inhibitors, primary screen, biochemical, AlphaScreen, single concentration, set 2; NSD2 peptide methylation, 120 min; inhibition, % at 12.5 µM; 310,000 tested, 0.54% active; AID 743445, 2014; in the data active = inhibition above about 50%
N-glyco inh: increase of ERlucT glycosylation luciferase signal, primary screen, N-linked glycosylation inhibitor project, D54 ERlucT cells, luminescence, set 2; AID 588692, 2011; reporter increase, % at 12.5 µM; D54 ERlucT glycosylation luciferase reporter, 24 h; percent of 100 nM tunicamycin response; 360,000 tested, 0.23% active;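 active = mean luciferase reporter signal, scaled so untreated is 0 and the glycosylation-blocking control 100, at or above a set limit in every replicate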;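 note: luciferase carries N-glycosylation sites so blocking glycosylation raises the light; 0% = median of neutral control wells and 100% = median of 100 nM tunicamycin wells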
ALR inh: inhibitors of human ALR sulfhydryl oxidase, primary screen, biochemical, H2O2 detection, HRP-luminol luminescence, single point | inhibition, % (test concentration not listed) | AID 485317, 2010 | purified ALR, DTT oxidation | 290,000 tested, 3.8% active;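 active = mean replicate inhibition above about 79%, with every replicate also reaching it, limit read from the data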
Target sequence (P55789 whole entry, looked up): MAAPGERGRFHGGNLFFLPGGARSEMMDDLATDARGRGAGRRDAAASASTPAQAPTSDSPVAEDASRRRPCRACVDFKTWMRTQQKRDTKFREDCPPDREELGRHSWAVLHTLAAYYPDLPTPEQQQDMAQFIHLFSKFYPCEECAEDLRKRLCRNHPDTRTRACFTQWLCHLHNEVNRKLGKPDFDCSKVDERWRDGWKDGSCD
Mot1-301 SUMO: yeast Mot1-301 growth rescue at high temperature, primary screen, SUMOylation pathway inhibitor project, S. cerevisiae, ATP luminescence, 38.5C | S. cerevisiae Mot1-301 growth rescue; percent above DMSO median, 100 means doubled | growth rescue, % at 18.8 µM | 320,000 tested, 1% active;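 active = every valid replicate shows activation above 250% relative to neutral control wells; inactive = the rest, any valid replicate at or below 250%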;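 note: OY570 slx delta 5 strain wells were the positive control but not used for scaling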
* marks the source's active call; other numbers are inactive results; / = no result given.

SMILES | CASP6 VEID inh | CDK5 p35 inh | NSD2 HMT inh | N-glyco inh | ALR inh | Mot1-301 SUMO
O=C1C=CC(=O)c2c(O)c(CO)c(CO)c(O)c21 | 99.1* | 2.5 | / | -0.8 | / | /
O=C(CSc1nc2[nH]c(=O)cc(O)c2s1)Nc1cc(Cl)cc(Cl)c1 | 14.6 | -4.0 | -7.9 | 0.1 | 98.9* | 6.2
CC(C)CCN1CCC(CN2CCNC(=O)C2=O)CC1 | 11.1 | -0.3 | / | 2.7 | / | /
Oc1ccc(C2=NNC(=NCc3ccc4c(c3)OCO4)SC2)c(O)c1 | / | 1.0 | 1.2 | 21.1 | 95.4* | -6.9
C=CCN1C(=O)C(CC(=O)O)SC1=Nc1ccc(C(=O)O)cc1 (stereo unspecified) | 2.3 | 0.1 | -2.5 | 1.1 | -3.1 | -11.0
COc1ccccc1N1CCN(C(=O)CCn2c(=O)[nH]c3ccsc3c2=O)CC1 | / | 0.2 | -0.4 | -0.4 | 23.7 | 11.3
CCCNC(=O)N1CC2(CCN(C(=O)c3ccncc3)CC2)c2c([nH]c3cc(OC)ccc23)[C@H]1CO | -3.0 | / | / | / | / | /
CCOC(=O)C1CCCN(c2c(NCCCN(C)c3ccccc3)c(=O)c2=O)C1 (stereo unspecified) | 1.3 | 1.0 | / | 0.0 | 99.3* | -5.0
CC(C)CC#Cc1ccc2c(c1)O[C@H](CN(C)Cc1ccc3c(c1)OCO3)[C@H](C)CN([C@@H](C)CO)S2(=O)=O | -4.3 | / | / | / | / | /
COC(=O)c1ccc(C2Nc3ccccc3NC3=C2C(=O)CC(C)(C)C3)cc1 (stereo unspecified) | 1.2 | -1.9 | -0.4 | -0.7 | 97.0* | -1.1
CCc1nccn1CC(=O)c1ccc(O)c(O)c1 | / | / | 21.9 | / | / | /
CCC(=O)N[C@H]1CC[C@@H](CCn2cc(-c3cccc(OC)c3)nn2)O[C@@H]1CO | 4.0 | / | / | / | / | /
Cc1cc(O)cc(O)c1C(=O)Cc1cscn1 | / | 0.8 | 1.3 | 0.9 | 4.8 | 352.6*
CCOC(=O)c1c(C)nc2ccccc2c1-c1ccccc1 | / | 0.7 | 1.5 | -1.3 | -6.2 | 11.4
COc1ccccc1Nc1c2c(nc3ccccc13)CCC2 | 0.7 | -1.8 | -3.0 | 7.4 | 98.7* | 3.8
COC(=O)c1sc(-c2ccc(C(C)(C)C)cc2)cc1NC(=O)COCC(=O)O | 7.1 | -1.2 | 4.0 | 0.7 | 97.7* | -4.2
Oc1ccc(/C=N/N2CCN(Cc3ccccc3)CC2)cc1 | -2.2 | -0.2 | 6.0 | 1.7 | 81.8* | 144.8
C[C@H](CO)N1C[C@H](C)[C@@H](CN(C)CC2CCCCC2)Oc2ccc(NS(=O)(=O)c3ccc(F)cc3)cc2CC1=O | 1.8 | / | / | / | / | /
CN(C)C(=O)[C@@H]1[C@@H](CO)[C@@H]2Cn3c(ccc(-c4ccccc4F)c3=O)[C@H]1N2C(=O)c1cccnc1 | 5.5 | / | / | / | / | /
CCC(=O)N(C)C[C@@H]1Oc2ncc(-c3ccc(C#N)cc3)cc2C(=O)N([C@H](C)CO)C[C@@H]1C | 0.3 | / | / | / | / | /
O=Cc1cscc1[B-](F)(F)F | 66.1* | / | / | / | / | /
O=C(CCN1CCN(c2ccccn2)CC1)Nc1ccc(F)cc1 | / | 0.2 | 0.0 | 2.0 | 2.6 | 7.5
Cc1ccccc1-c1nc(CS(=O)CC(=O)NCc2ccccn2)c(C)o1 (stereo unspecified) | 3.0 | -1.4 | 1.8 | 0.6 | 98.5* | -8.9
Cc1cc(Oc2ncccc2[N+](=O)[O-])c2cc(Cl)ccc2n1 | -3.7 | 1.6 | 0.8 | 0.5 | 97.2* | 15.2
Fc1cccc(CSc2ccc(-c3ccco3)nn2)c1 | / | 0.7 | 1.6 | -2.7 | 49.7 | -7.9
CC(/C=N/NC(=O)c1cc(C(C)(C)C)[nH]n1)=C\c1ccccc1 | / | 0.6 | -0.3 | 2.8 | 3.4 | 7.9
Cc1cc(=O)[nH]c2ccc(Cc3ccccc3)cc12 | 1.6 | 0.3 | 1.0 | 11.2 | / | /
